Experiment [1] in a line: qHTS for Inhibitors of Plasmodium falciparum (DD2) proliferation (AID 504314).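 Further: parasite DNA measured by SYBR Green fluorescence after red cell lysis; plate controls were DMSO vehicle for no effect and artemisinin wells for full effect.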 In outline:
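Quantitative HTS growth inhibition: SYBR Green I binding to parasite DNA after 72 h drug exposure of infected erythrocytes (0.3% parasitemia, 2.5% hematocrit). Signals normalized per plate to inhibitor and vehicle wells.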
In general terms: In qHTS, concentration-response curves come from the screen itself.

The nature of experiment [2]: qHTS for Inhibitors of Plasmodium falciparum (GB4) proliferation (AID 504315).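 Further: 0% = DMSO vehicle and -100% = 0.29 µM artemisinin control; nearly all actives have a fitted effect of over 50% in size.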 In short, it runs like this:
(§1)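 Erythrocytes infected with P. falciparum line (0.3% parasitemia, 2.5% hematocrit final) incubated with compounds 72 h at 37 °C, 5% CO2; SYBR Green lysis buffer added, fluorescence read next day. Normalized to 0.29 uM artemisinin and DMSO.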

The nature of experiment [3]: qHTS for Inhibitors of Plasmodium falciparum (7G8) proliferation (AID 504316). Further: nearly all actives have a fitted effect of over 65% in size. Further: potency means the concentration at half of the fitted maximal effect. In outline:
as §1

A short description of experiment [4]: qHTS for Inhibitors of Plasmodium falciparum (HB3) proliferation (AID 504318).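 Further: 0% = DMSO vehicle and -100% = artemisinin control; nearly all actives have a fitted effect of over 60% in size.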 In outline:
as §1

Experiment [5] in a line: qHTS for Inhibitors of Plasmodium falciparum (CP250) proliferation (AID 504320).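 Further: plate controls were DMSO vehicle for no effect and 0.29 µM artemisinin control for full effect.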 In outline: as §1
The target of experiment [6] is Atrial natriuretic peptide receptor 1 (Homo sapiens) (UniProt P16066). Put plainly: Natriuretic polypeptide receptor (hNpr1) antagonism - Pilot CMLD screen (AID 1347052; calls by dose curve;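 further: HEK293 cells with hNpr1 stimulated by hNppA peptide at 0.1 nM; cGMP level read as GloSensor luciferase luminescence after agonist stimulation; series mostly up to about 9.2 µM; on the % scale 0 is the no-effect control and ±100 the full control effect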).
Atrial natriuretic peptide receptor 1 (Homo sapiens), sequence (P16066 whole entry, looked up): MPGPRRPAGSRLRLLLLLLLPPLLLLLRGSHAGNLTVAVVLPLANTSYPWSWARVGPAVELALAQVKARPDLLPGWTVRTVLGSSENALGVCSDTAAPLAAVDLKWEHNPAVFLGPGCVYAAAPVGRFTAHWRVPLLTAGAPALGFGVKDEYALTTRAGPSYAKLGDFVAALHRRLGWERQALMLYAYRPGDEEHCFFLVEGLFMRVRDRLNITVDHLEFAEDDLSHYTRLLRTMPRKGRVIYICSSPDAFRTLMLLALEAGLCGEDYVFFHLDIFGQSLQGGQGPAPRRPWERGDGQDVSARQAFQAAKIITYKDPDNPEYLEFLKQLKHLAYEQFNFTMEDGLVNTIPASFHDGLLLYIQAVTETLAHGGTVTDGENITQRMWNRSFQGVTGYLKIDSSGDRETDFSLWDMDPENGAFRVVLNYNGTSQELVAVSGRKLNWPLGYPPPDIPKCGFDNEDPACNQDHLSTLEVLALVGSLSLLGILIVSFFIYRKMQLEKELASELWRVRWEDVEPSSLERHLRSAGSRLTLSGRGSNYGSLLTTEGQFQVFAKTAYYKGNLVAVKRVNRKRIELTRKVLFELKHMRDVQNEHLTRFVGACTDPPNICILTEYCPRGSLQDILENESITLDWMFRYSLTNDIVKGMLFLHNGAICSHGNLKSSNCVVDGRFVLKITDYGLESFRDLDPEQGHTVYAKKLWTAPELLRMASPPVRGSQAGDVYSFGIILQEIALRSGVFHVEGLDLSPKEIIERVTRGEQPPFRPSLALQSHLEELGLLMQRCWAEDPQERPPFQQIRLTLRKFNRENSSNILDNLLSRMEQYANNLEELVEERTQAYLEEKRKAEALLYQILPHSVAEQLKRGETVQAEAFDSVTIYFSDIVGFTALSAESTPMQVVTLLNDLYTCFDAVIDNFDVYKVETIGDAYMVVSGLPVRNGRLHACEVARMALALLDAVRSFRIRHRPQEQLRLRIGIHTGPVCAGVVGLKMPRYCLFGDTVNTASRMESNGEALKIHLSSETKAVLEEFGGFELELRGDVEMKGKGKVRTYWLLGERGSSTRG

Records with an inconclusive call do not appear. Unmarked numbers belong to inactive results. Active and inactive are the calls of the source. Unless noted, the call rests on the fitted dose curve; in most records, active means well fitted curve in the direction sought with a large enough effect; inconclusive means small, poorly fitted or top-dose-only effect, or another doubt; inactive means no such curve, though single readings can be large; an effect the other way counts as inactive or inconclusive.

This passage reports Potency and activity, negative = inhibition results from PubChem BioAssay (NCATS).

`O=C1C[C@@H](c2ccccc2)[C@H](c2ccc(Br)cc2)O1`: the Potency entry in experiment [1], in experiment [2], in experiment [3], in experiment [4], in experiment [5] and in experiment [6] was “inactive” in each case.
On to `COC(=O)[C@@H]1CC[C@H](C)[C@@H](c2ccc(C)cc2)N1C(=O)c1ccc(C=NO[C@H](C)c2cn([C@@H]3COC[C@@H]3O)nn2)cc1`, for which the Potency entry in experiment [1], in experiment [2], in experiment [3], in experiment [5] and in experiment [6] was “inactive” throughout.
In the case of `CCN1C(=O)N(S(=O)(=O)c2ccc(C)cc2)C(c2ccccc2)C(C(=O)OC)=C1C` (stereo unspecified), the Potency entry in experiment [1], in experiment [2], in experiment [3], in experiment [5] and in experiment [6] was “inactive” in each case.
Consider `COC(=O)NC(c1ccc2c(c1)OCO2)C(C(=O)OC)C(=O)OC` (stereo unspecified), for which the Potency entry in experiment [1], in experiment [2], in experiment [3], in experiment [5] and in experiment [6] was “inactive” throughout.
As to `CC[C@H]1OC(c2ccccc2)[C@H](C)[C@H]2O[C@@H]2[C@@H]1C(=O)OC` (stereo partly specified), the Potency result in experiment [1], in experiment [2], in experiment [3], in experiment [5] and in experiment [6] was “inactive” throughout.
In the case of `COC(=O)c1ccc(CN2C(=O)[C@]3(O[C@H](C)CC4=CCCC43)c3c(Br)cccc32)cc1` (stereo partly specified), the Potency result in experiment [1], in experiment [2], in experiment [3], in experiment [5] and in experiment [6] was “inactive” each time.
For the molecule `COc1cccc([C@@H]2Oc3ccc(OC)cc3[C@H](O)[C@@H]2O)c1`, the Potency result in experiment [1], in experiment [2], in experiment [3], in experiment [5] and in experiment [6] was “inactive” in each case.
For the molecule `COCCN1C(=O)C2=C(C1=O)C1N(C)c3ccccc3[C@@]13C[C@@H](CO)N(C(C)=O)C3=N2` (stereo partly specified), the Potency result in experiment [1], in experiment [2], in experiment [3], in experiment [5] and in experiment [6] was “inactive” throughout.
For `COC(=O)C1=C(C(=O)OC)[C@@H]2N(C)c3ccccc3[C@@]23CCC(=O)N(CC(C)C)C3=N1`, the Potency result in experiment [1], in experiment [2], in experiment [3], in experiment [5] and in experiment [6] was “inactive” each time.
Take `CCCCCC1=CC2=C(C(=O)OC)C(c3ccccc3)NC(=O)N2CC1` (stereo unspecified): the Potency result in experiment [1], in experiment [2], in experiment [3], in experiment [5] and in experiment [6] was “inactive” throughout.
For `COc1ccc(COC(=O)NN=C2C[C@@H](O)[C@@H](O)[C@@H]3[C@H]4C(=O)N(C5CCCCC5)C(=O)[C@@H]4CC[C@@H]23)cc1`, the Potency entry in experiment [1], in experiment [2], in experiment [3], in experiment [5] and in experiment [6] was “inactive” in each case.
In the case of `C=CCOC(=O)NC(CC(=Nc1ccc(OC)cc1)C(=O)OC)c1ccccc1` (stereo unspecified), the Potency result in experiment [1], in experiment [2], in experiment [3], in experiment [5] and in experiment [6] was “inactive” in each case.
For the molecule `C[C@@H]1C=CCCO[C@]12C(=O)N(Cc1ccc(Br)cc1)c1ccccc12`, the Potency result in experiment [1], in experiment [2], in experiment [3], in experiment [5] and in experiment [6] was “inactive” each time.
For `COc1ccc2c(c1)c(CC(=O)NCc1ccc3c(c1)OCO3)c(C)n2C(=O)c1ccc(Cl)cc1`, the Potency result in experiment [1], in experiment [2], in experiment [3], in experiment [5] and in experiment [6] was “inactive” each time.
Take `COCCN1C(=O)NC(c2ccc(Br)cc2)C(C(=O)OC)=C1C` (stereo unspecified): the Potency entry in experiment [1], in experiment [2], in experiment [3], in experiment [5] and in experiment [6] was “inactive” in each case.
For `CCN1C(=NCC(C)C)N[C@H](c2ccccc2)[C@H](C(=O)OC)[C@H]1C`, the Potency entry in experiment [1], in experiment [2], in experiment [3], in experiment [5] and in experiment [6] was “inactive” in each case.
Regarding `COc1ccc(COC(=O)NN=C2C[C@@H](O)[C@@H](O)[C@@H]3[C@H]4C(=O)N(C[C@@H]5CCCO5)C(=O)[C@@H]4CC[C@H]23)cc1`, the Potency entry in experiment [1], in experiment [2], in experiment [3], in experiment [5] and in experiment [6] was “inactive” in each case.
For the molecule `COc1ccc(CN2C=C3C(=O)C(C)(OC(=O)C4CCCC4)C(=O)C=C3C=C2c2ccsc2)cc1` (stereo unspecified), in experiment [1], the activity, negative = inhibition was -5.43% [at 1.12 µM]. Moreover, the Potency result in experiment [2], in experiment [3], in experiment [5] and in experiment [6] was “inactive” throughout.
Take `COC(=O)[C@H](COC(C)(C)C)NC(=O)O[C@@H]1C(=O)c2cc(OC)ccc2O[C@H]1c1ccc(OC)c(Br)c1`: the Potency entry in experiment [1], in experiment [2], in experiment [3], in experiment [5] and in experiment [6] was “inactive” each time.
On to `CCN1C(=O)N(S(=O)(=O)C(F)(F)F)C(c2ccccc2)C(C(=O)OC)=C1C` (stereo unspecified), for which the Potency entry in experiment [1], in experiment [2], in experiment [3], in experiment [5] and in experiment [6] was “inactive” in each case.
Consider `COC(=O)C1=C(C(=O)OC)[C@@H]2Nc3ccccc3[C@@]23C[C@@H](C(=O)OC)N(C(=O)Nc2ccccc2F)C3=N1`, for which the Potency entry in experiment [1], in experiment [2], in experiment [3], in experiment [5] and in experiment [6] was “inactive” throughout.
Consider `COC(=O)C1=C(C(=O)OC)[C@@H]2Nc3ccccc3[C@@]23C[C@@H](C(=O)OC)N(C(=O)NCCBr)C3=N1`, for which the Potency entry in experiment [1], in experiment [2], in experiment [5] and in experiment [6] was “inactive” in each case. The Potency in experiment [3] was 1900 nM (active).
On to `CC(=O)[C@@H]1[C@@H](C)N(Cc2ccccc2)C(=O)N[C@H]1c1ccccc1`, for which the Potency result in experiment [1], in experiment [2], in experiment [3], in experiment [5] and in experiment [6] was “inactive” throughout.
On to `COC[C@@H](OC(C)=O)[C@H]1OCc2ccccc2[C@H]1C=Cc1ccccc1`, for which the Potency entry in experiment [1], in experiment [2], in experiment [3], in experiment [5] and in experiment [6] was “inactive” in each case.
For the molecule `COC(=O)CC=C1c2ccc3c(c2[C@@H](OC)[C@@H]1C)OCO3`, the Potency entry in experiment [1], in experiment [2], in experiment [3], in experiment [5] and in experiment [6] was “inactive” each time.
On to `COC(=O)CCCC1=CC2=CC(=O)C(C)(OC(=O)c3cccs3)C(=O)C2=CN1C1CC1` (stereo unspecified), for which the Potency result in experiment [1], in experiment [2], in experiment [3], in experiment [5] and in experiment [6] was “inactive” in each case.
Consider `C=CCOC(=O)C1(C(NC(=O)OC)c2ccccc2)C(=O)Cc2ccccc21` (stereo unspecified), for which the Potency result in experiment [1], in experiment [2], in experiment [3], in experiment [5] and in experiment [6] was “inactive” each time.
